Reference: PubChem BioAssay (NCI)
This is part of a sample that, as a whole, favours compounds with a hit. Of some 83,000 tested, about 20% had one in any assay.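 Percent growth is the endpoint: 0 to 100 indicates growth inhibition (40 means 60% inhibition), 0 means no net growth, and negative values indicate cell death.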 A number with no mark means an inactive call. The source made the active and inactive calls. Rule for the calls: active = growth percent below 10; inactive = the rest.

Legend:
Test in all cases: NCI-60 one-dose screen, 48 h (100 = growth as untreated, 0 = no growth, -100 = all killed)
Details in all cases: 10 µM unless noted
[1] = system: DU-145 prostate
[2] = system: K-562 leukemia
[3] = system: MALME-3M melanoma
[4] = system: MDA-MB-231 breast
[5] = system: RXF 393 renal
[6] = system: SF-268 CNS
[7] = system: SF-295 CNS
[8] = system: SF-539 CNS
[9] = system: UACC-257 melanoma
[10] = system: M14 melanoma
[11] = system: HCT-15 colon
[12] = system: HT29 colon
[13] = system: SNB-75 CNS
[14] = system: SNB-19 CNS
[15] = system: U251 CNS
[16] = system: PC-3 prostate
[17] = system: SK-MEL-5 melanoma
[18] = system: UACC-62 melanoma
[19] = system: LOX IMVI melanoma
[20] = system: SK-MEL-28 melanoma

SMILES | growth [1] | growth [2] | growth [3] | growth [4] | growth [5] | growth [6] | growth [7] | growth [8] | growth [9] | growth [10] | growth [11] | growth [12] | growth [13] | growth [14] | growth [15] | growth [16] | growth [17] | growth [18] | growth [19] | growth [20] [%]
CCc1c(C)c2cc(-n3c(-c4ccc(OC)cc4)csc3=N)c(O)c(C)c2oc1=O | 17.7% | 5.33% (active) | 15.3% | 13.4% | 27.8% | 16.5% | 20.8% | -0.811% (active) | 60.8% | 9.77% (active) | 9.38% (active) | 5.28% (active) | -2.92% (active) | 21.7% | 10.8% | 12.9% | 4.4% (active) | 2% (active) | 5.9% (active) | 28.6
O=S(=O)(O)c1ccc(F)cc1 | 103% | 85% | 90.7% | 112% | 116% | 93.2% | 96.1% | 102% | 111% | 98.1% | 104% | 96.5% | 101% | 114% | 109% | 106% | 105% | 107% | 98.9% | 
CS(=O)(=O)Nc1cccc(-c2ccc3ncnc(Nc4cncc(Cl)c4)c3c2)c1 | 38.6% | 16.9% | 40.3% | 1.39% (active) | 19.8% | 42.4% | -17.7% (active) | 2.94% (active) | 49.7% | 16.8% | 16% | 5.04% (active) | 19.8% | 51.4% | 23.8% | 19.8% | 35.6% | 29% | 11% | 
NN=C(c1ccc(Cl)cc1)c1ccc(Cl)cc1 | 116% | 105% | 121% | 106% | 109% | 96.6% | 91.1% | 104% | 94.5% | 106% | 90.4% | 96.7% | 96.3% | 98.9% | 102% | 101% | 107% | 100% | 77.1% | 
Cc1ccc(NC(=O)CN2CCOCC2)cc1Cl | 102% | 94.7% | 102% | 96% | 104% | 103% | 94.3% | 98.7% | 88.1% | 100% | 102% | 80.6% | 97.4% | 94.8% | 97.7% | 74.7% | 95.6% | 92.7% | 101% | 104
O=C(Nc1cccc(-n2ccc3c(NC(=O)c4ccccc4)nccc32)c1)Nc1ccc(Cl)c(C(F)(F)F)c1 | -19.3% (active) | 3.03% (active) | 33.6% | 13.7% | -41.7% (active) | 8.59% (active) | -6.24% (active) | 8.31% (active) | 46.2% | 2.96% (active) | 10.6% | -38.9% (active) | 54.7% | 24.8% | 9.27% (active) | 20.4% | -35.5% (active) | 20.9% | 11.8% | 44.5
C=C1c2c(Cl)ccc(O)c2C(O)=C2C(=O)[C@]3(O)C(O)=C(C(N)=O)C(=O)[C@@H](N(C)C)[C@@H]3[C@@H](O)[C@H]12 | 21.9% | 3.66% (active) | -15% (active) | 11% | 12.4% | 11.8% | -4.14% (active) | 5.14% (active) | -4.26% (active) | 9.22% (active) | 13.7% | 10.9% | 0.44% (active) | 20.9% | 4.36% (active) | -8.47% (active) | 20.4% | 7.11% (active) | 0.768% (active) | 
CCCCCC/C=N/Nc1ccc([N+](=O)[O-])cn1 | 103% | 96.7% | 98.1% | 98.7% | 104% | 103% | 95.3% | 93.7% | 88.7% | 90.4% | 102% | 81.5% | 105% | 108% | 110% | 93.2% | 113% | 102% | 83.2% | 
COc1ccccc1NC(=O)COc1ccc(/C=C2/Oc3cc4occc4c(OC)c3C2=O)cc1OC | 114% | 99.4% | 115% | 99.8% | 103% | 103% | 103% | 101% | 100% | 106% | 104% | 113% | 114% | 105% | 102% | 92.2% | 86.3% | 91.6% | 98.8% | 111
CC(Cc1cccc(C(F)(F)F)c1)NCCOC(=O)c1ccccc1 (configuration not stated) | 112% | 94.4% | 104% | 102% | 117% | 99.5% | 98.4% | 116% | 105% | 106% | 105% | 115% | 99.5% | 100% | 104% | 103% | 89.5% | 102% | 96.3% | 107
Nc1nccc2c1ccn2-c1ccc(NC(=O)c2ccc(N3CCOCC3)c(C(F)(F)F)c2)cc1 | 48.3% | 1.22% (active) | -18.1% (active) | -3.15% (active) | -77.4% (active) | 18.2% | -59.6% (active) | 7.48% (active) | 32.7% | -61.8% (active) | 14.1% | -39.7% (active) | 25.7% | 0.546% (active) | 12% | 10.4% | -89.6% (active) | 6.43% (active) | -45.3% (active) | 
c1ccc(OCC[P+](c2ccccc2)(c2ccccc2)c2ccccc2)cc1 | 36.4% | 17.5% | 15.5% | 43.6% | 51% | 20.9% | 21.2% | 32% | -4.91% (active) | 32.6% | 78% | 13% | 16.5% | 21.5% | 14.8% | 11.8% | -40.1% (active) | 8.25% (active) | 2.69% (active) | 
C[C@]12O[C@H]1[C@H](O)c1c(cc(O)c3c1C(=O)c1cccc(O)c1-3)C2=O | 111% | 93.9% | 100% | 94% | 123% | 107% | 102% | 99.6% | 89% | 89.8% | 103% | 92.9% | 86.3% | 104% | 97.6% | 87.3% | 97.7% | 88.2% | 87.8% | 107
Cc1cccc[n+]1CCC[n+]1ccccc1C | 111% | 103% | 105% | 115% | 111% | 107% | 103% | 98.9% | 111% | 89.4% | 96.7% | 94.1% | 103% | 111% | 101% | 95.4% | 101% | 109% | 96.9% | 103
Cc1cc(-c2ccccc2)nc2ccccc12 | 112% | 91.8% | 99.4% | 94.3% | 94.6% | 94.7% | 97.6% | 98.2% | 99.9% | 96.6% | 97.5% | 113% | 86.9% | 101% | 97.4% | 99.8% | 95% | 95.7% | 98.5% | 114
O=C(C[n+]1cccc(Br)c1)c1ccc2c(c1)CCCC2 | 110% | 100% | 96.6% | 99.4% | 117% | 103% | 104% | 98.6% | 112% | 92.4% | 99.4% | 80.7% | 101% | 108% | 102% | 94.3% | 99.2% | 104% | 97.1% | 
